Screens deposited in PubChem by Corson Lab, School of Medicine, Indiana University.
Shown is part of a subset that was picked to be rich in hits.
FECH block: inhibitors of human ferrochelatase, primary screen, biochemical, purified FECH, Ni-mesoporphyrin absorbance; Ni-mesoporphyrin absorbance 550 nm; calls only at 10 µM (by protocol); actives 3.3% (n = 20,000);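 active means enzyme reaction rate more than 3 SD below the solvent-only control wells on the same plate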;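 further: lower slope than DMSO wells means FECH inhibition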
Target sequence (P22830 whole entry, looked up): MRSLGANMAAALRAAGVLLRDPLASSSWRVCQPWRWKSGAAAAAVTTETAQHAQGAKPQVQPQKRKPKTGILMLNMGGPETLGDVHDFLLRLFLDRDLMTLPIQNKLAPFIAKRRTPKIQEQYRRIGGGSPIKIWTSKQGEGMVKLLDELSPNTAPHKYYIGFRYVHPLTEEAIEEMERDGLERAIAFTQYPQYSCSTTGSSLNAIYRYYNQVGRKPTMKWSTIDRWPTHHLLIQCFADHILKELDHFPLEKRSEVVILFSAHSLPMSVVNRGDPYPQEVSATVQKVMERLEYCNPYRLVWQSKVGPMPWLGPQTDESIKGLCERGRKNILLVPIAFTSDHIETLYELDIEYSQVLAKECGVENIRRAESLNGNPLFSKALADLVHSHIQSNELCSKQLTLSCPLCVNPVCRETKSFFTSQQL
* marks the source's active call; other numbers are inactive results; i = inactive; + = active, no number.

SMILES | FECH block
CCCC(=O)Nc1nc2n(n1)C(c1c(F)cccc1Cl)C=C(c1ccc(C)cc1)N2 (stereo not drawn) | i
O=C1c2cccnc2CN1c1ccc2[nH]ncc2c1 | i
O=C(CN1CCCN(Cc2ccccc2)S1(=O)=O)Nc1ccccc1Cl | i
CCCc1cc(=O)n2[nH]c(CNc3ccc(Br)cc3)nc2n1 | +
CCOc1ccc(NCc2cc(=O)n3[nH]c(NCc4ccccc4)nc3n2)cc1 | i
COc1ccc(NC(=O)CN2c3ccc(C(C)C)cc3-c3ccccc3S2(=O)=O)cc1Cl | i
CCOc1ccc(CNC(=O)CN2C(=O)CN(C)C(=O)c3ccccc32)cc1OC | i
Cc1cnc(NC(=O)c2cccc(CN3CCNC(=O)C3CCO)c2)s1 (stereo not drawn) | i
Cc1ccc(NC(=O)CN2C(=O)CN(C)C(=O)c3ccccc32)cc1C | i
COc1ccccc1OCc1cc(C(=O)N(C)Cc2cc(C)no2)n[nH]1 | i
O=C(CCc1ccccc1)Nc1nc2n(n1)C(c1c(F)cccc1Cl)C=C(c1ccccc1)N2 (stereo not drawn) | +
Cc1nnc(SCC(=O)N2Cc3cnc(C(C)(C)C)nc3C2)s1 | i
O=C(NC1CCc2ccccc21)c1nc[nH]c1C(=O)NCc1ccccn1 (stereo not drawn) | +
COc1ccc(OC)c(Nc2c(-c3ccc4c(c3)CCCC4)c(=O)c2=O)c1 | i
FC(F)(F)c1ccc(-c2ccnc3[nH]ccc23)nc1 | i
CCC(=O)Nc1ccc(S(=O)(=O)NCCn2c(-c3ccc(C)cc3)nc3cccnc32)cc1 | +
Cc1ccc(Cl)cc1NCc1cc(=O)n2[nH]c(-c3ccccc3C)nc2n1 | +
Cc1ccccc1-c1nc2nc(CNc3ccccc3)cc(=O)n2[nH]1 | +
COc1ccc(OC)c(S(=O)(=O)N2CCN(c3nc(C)cc(Nc4ccc(C)cc4)n3)CC2)c1 | i
CC(C)c1nc(CCN(C)C(=O)c2ccc(Cl)cn2)no1 | i
Cc1ccc2[nH]c3c(=O)n(CCC(=O)NCCc4ccc(S(N)(=O)=O)cc4)cnc3c2c1 | i
Cc1ccc(S(=O)(=O)NCCn2c(C(F)(F)F)nc3cccnc32)cc1C | i
Cc1ccc(NC(=O)CN2C(=O)c3cccnc3Sc3ccccc32)cc1F | +
Cn1ccnc1-c1c(-c2ccccc2)ncn1CC(=O)N1CCNCC1 | i
CCc1c(C)nc2ncnn2c1Sc1ccc(NC(=O)c2ccccc2OC)cc1 | +
SMILES | FECH block
CCCc1oncc1C(=O)N1CCC2(CC1)C(=O)N(C)c1ccccc12 | i
CCC(=O)Nc1ccccc1-c1nnc(SCC(=O)Nc2ccc(Cl)c(Cl)c2)[nH]c1=O | i
Cn1c(=O)c(C(=O)NCc2ccc(F)cc2)nc2ccccc21 | i
Cc1cc(C)n(CCC(=O)N(C)Cc2noc(CC(C)C)n2)c(=O)n1 | i
Cc1cccc(C)c1NC(=O)c1cccc(NC(=O)C(C)n2cccc2)c1 (stereo not drawn) | i
Cc1ccc2[nH]c(CN(C)Cc3nc(-c4cccnc4)no3)nc2c1C | +
O=C(NC1CCCC1)c1nc[nH]c1C(=O)NC1CC1 | i
O=c1cc(CNc2ccc(Cl)cc2)nc2nc(NCc3ccccc3)[nH]n12 | +
Cc1cccc(C(=O)N(Cc2nc3nc(C)cc(C)n3n2)c2ccccc2)c1 | +
CCc1c(C)nc2ncnn2c1Sc1ccc(NC(=O)Nc2cc(OC)ccc2OC)cc1 | i
COc1cccc(Cn2c(CNC(=O)C3CC3)nc3cccnc32)c1 | i
Cn1c(C(=O)NCc2cccnc2Oc2ccc(F)c(F)c2)cc(=O)n(C)c1=O | i
Cc1cccc(-c2c(-c3ccccc3)ncn2CCc2ccccn2)n1 | i
Cc1ccnc(NC(=O)CN2C(=O)CN(C)C(=O)c3ccccc32)c1 | i
CCCC(=O)Nc1nc2n(n1)C(c1ccccc1Cl)C=C(c1ccc(C)cc1)N2 (stereo not drawn) | i
Cc1cc(C)c(S(=O)(=O)N2CCN(c3nc(C)cc(N4CCOCC4)n3)CC2)c(C)c1 | i
CC(C(=O)N1CCc2nc(N)sc2C1)n1cnc2ccccc21 (stereo not drawn) | i
CC(C)c1cc(C(=O)N(Cc2ccncc2)C[C@@H]2CCC(=O)N2)n(C)n1 | i
CCOc1ccccc1CN(CC)C(=O)c1ccc(S(C)(=O)=O)cc1 | i
Cc1cccc(Nc2nc(NCCCOC(C)C)nc3c2cnn3-c2ccccc2)c1 | i
CCCNCc1cc(=O)n2[nH]c(NCc3ccc(Cl)cc3)nc2n1 | i
O=S(=O)(Nc1nc2n(n1)C(c1ccc(F)cc1)C=C(c1ccccc1)N2)c1ccc(Cl)cc1 (stereo not drawn) | i
COc1ccc(CNS(=O)(=O)c2cc(N3C(=O)CCS3(=O)=O)ccc2OC)cc1 | i
c1ccc(-c2nc3c(c(NCCc4cnc[nH]4)n2)CCNC3)cc1 | i
COc1ccc(C(=O)N(Cc2nc3nc(C)cc(C)n3n2)c2cccc(C)c2)cc1 | +
SMILES | FECH block
CCOc1ccccc1CN(C(=O)c1cn(CC)c2nc(C)ccc2c1=O)C1CC1 | i
Cc1ccc(OCC(=O)Nc2ccc(C)c(OCc3cc(=O)n4cccc(C)c4n3)c2)cc1C | +
O=c1cc(CNc2ccc(F)cc2)nc2nc(NCc3ccc(F)cc3)[nH]n12 | i
COc1cccc(C(=O)N(Cc2nc3nc(C)cc(C)n3n2)c2ccc(Cl)cc2)c1 | i
COc1ccc(Cn2c(CNS(=O)(=O)c3ccc(Cl)cc3)nc3cccnc32)cc1 | i
CCc1c(C)nc2ncnn2c1Sc1ccc(NC(C)=O)cc1 | i
CCOCc1cc(C2NCCc3[nH]cnc32)ccc1OC (stereo not drawn) | i
CCC(Oc1ccccc1)C(=O)Nc1ccc(C)c(OCc2cc(=O)n3cccc(C)c3n2)c1 (stereo not drawn) | i
Cc1cccc(S(=O)(=O)NCc2nc3cccnc3n2Cc2ccccc2)c1 | i
CCOCCCNc1nc(Nc2ccc(Cl)cc2)c2cnn(-c3ccccc3)c2n1 | i
COc1ccc(CC(=O)Nc2ccccc2Sc2c(C)c(C)nc3nc(-c4ccccc4)nn23)cc1 | i
COc1ccc(C(=O)Nc2nc3n(n2)C(c2ccccc2)C=C(c2ccccc2)N3)cc1OC (stereo not drawn) | +
COc1ccc(S(=O)(=O)NCc2nc3cccnc3n2C2CC2)cc1 | +
Cc1ccc(C2=CC(c3ccc(Cl)cc3)n3nc(NC(=O)CCc4ccccc4)nc3N2)cc1 (stereo not drawn) | i
Cn1cc(CN(Cc2cc3cc4c(cc3[nH]c2=O)OCO4)C2CC2)cn1 | i
CCCC(=O)Nc1cccc(OCc2cc(=O)n3cc(Cl)ccc3n2)c1 | i
CNC(=O)C1CCC(Cn2c(=O)c3sccc3n(CC(=O)Nc3ccc(Cl)cc3)c2=O)CC1 (stereo not drawn) | i
O=c1ccc(-c2ccc(Cl)c(S(=O)(=O)N3CCCCCC3)c2)n[nH]1 | i
Cc1cc(C)n(-c2ccc(C(=O)NCc3n[nH]c4c3CCC4)cc2)n1 | i
Cc1ccc(-c2nc(C)cc(OCC(=O)Nc3cc(C)ccc3C)n2)cc1 | i
COc1cc(NC(=O)C2Cc3cc(S(=O)(=O)N4CCCCC4)ccc3N2C(C)=O)cc(OC)c1 (stereo not drawn) | i
Cc1cccc(C(=O)Nc2cccc(OCc3cc(=O)n4cc(C)ccc4n3)c2)c1 | i
